Test results taken from PubChem BioAssay (EPA / NIEHS).
“And” between values parts separate entries of the source, which are not always exact repeats. Identical values can stand only once. Inconclusive results are not listed. The source made the active and inactive calls. The calls were made as follows: active = hit-call score of the fitted dose curve at least 0.9, where 1 is the maximum; inconclusive = response in the unintended direction; inactive = score below 0.9.

Experiments:
[1] = molecular target: rabbit Imidazoline 2 Central (I2C), CKB (gene 100009085) (UniProt P00567); assay: NVS_ENZ_rabI2C: NovaScreen (NVS) Enzymatic Assay for rabbit Imidazoline 2 Central (I2C) (AID 2283228)
How it was run: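 Rabbit brain membranes, cell-free; readout by filter-based scintillation counting 1.5 hours after dosing, loss of signal vs DMSO. Initial duplicate test at 25 uM, then concentration-response with 50 uM top concentration.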

[2] = molecular target: bovine Dopamine Receptor (DR), Non-selective Binding, DRD1 (gene 281125) (UniProt Q95136); assay: NVS_GPCR_bDR_NonSelective: NovaScreen (NVS) G Protein-Coupled Receptor Assay for bovine Dopamine Receptor (DR), Non-selective Binding (AID 2283241)
How it was run: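 Filter-based radioligand binding with bovine striatal membrane, incubated 1 h; DMSO as negative baseline. Initial duplicate single-point test at 25 uM preceded concentration series for actives.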

[3] = test system: bovine Histamine 1 Receptor (H1), gene 281231; assay: NVS_GPCR_bH1: NovaScreen (NVS) G Protein-Coupled Receptor Assay for bovine Histamine 1 Receptor (H1) (AID 2283246)
How it was run: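 Hits from a 25 uM duplicate primary screen were retested in concentration series (top 50 uM); binding measured as scintillation-counted displacement of radioligand from bovine cerebellar membranes after 1 h, normalised to DMSO.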

[4] = test system: guinea pig Muscarinic, Peripheral (Mperiperal) Receptor, Non-selective Binding, gene 100379235; assay: NVS_GPCR_gMPeripheral_NonSelective: NovaScreen (NVS) G Protein-Coupled Receptor Assay for guinea pig Muscarinic, Peripheral (Mperiperal) Receptor, Non-selective Binding (AID 2283250)
How it was run: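 Screened in duplicate at 25 uM, hits retested in concentration series to 50 uM max, using bladder membrane radioligand displacement from guinea pig. Filtration and scintillation counting 1 h post-dose, fitted relative to DMSO.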

[5] = molecular target: guinea pig Opioid, Kappa 1 Receptor (OpiateK), OPRK1 (gene 100135587) (UniProt P41144); assay: NVS_GPCR_gOpiateK: NovaScreen (NVS) G Protein-Coupled Receptor Assay for guinea pig Opioid, Kappa 1 Receptor (OpiateK) (AID 2283252);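 also: active means reduced radioligand binding relative to DMSO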
How it was run: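 Radioligand binding to kappa opioid receptor in guinea pig cerebellar membranes, read by filtration and scintillation at 2 h. Compounds first tested in duplicate at 25 uM, then actives in concentration series; signal loss fitted against DMSO.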

[6] = molecular target: sheep Cyclooxygenase-1 (Cox1), PTGS1 (gene 443551) (UniProt P05979); assay: NVS_ENZ_oCOX1: NovaScreen (NVS) Enzymatic Assay for sheep Cyclooxygenase-1 (Cox1) (AID 2283239);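 also: actives reduce cyclooxygenase activity so potencies are for inhibitors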
How it was run: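 Colorimetric enzyme readout using sheep seminal-vesicle cyclooxygenase-1, measured 0.66 h post-dosing. Single-concentration duplicates at 25 uM first, then concentration series for actives, with DMSO as baseline and plate controls.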

[7] = molecular target: human Serotonin, 5-Hydroxytryptamine Receptor 6 (5HT6), HTR6 (gene 3362) (UniProt P50406); assay: NVS_GPCR_h5HT6: NovaScreen (NVS) G Protein-Coupled Receptor Assay for human Serotonin, 5-Hydroxytryptamine Receptor 6 (5HT6) (AID 2283253)
How it was run: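 Filter scintillation counting of radioligand displacement from HEK293-expressed 5HT6, 1 hour post-dose, with loss of signal relative to DMSO. Single 25 uM duplicates first, with concentration series for confirmation.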

[8] = molecular target: human Adenosine A1 Receptor (AdoRA1), ADORA1 (gene 134) (UniProt P30542); assay: NVS_GPCR_hAdoRA1: NovaScreen (NVS) G Protein-Coupled Receptor Assay for human Adenosine A1 Receptor (AdoRA1) (AID 2283254)
How it was run: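 Hum. cortical membranes + radioligand, cmpd 1 h; filtration, scintillation count. Readout = decrease vs DMSO. Primary 25 uM dup; hits → conc. series.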

[9] = molecular target: human Vascular Endothelial Growth Factor Receptor 2 (VEGFR2), KDR (gene 3791) (UniProt P35968); assay: NVS_ENZ_hVEGFR2: NovaScreen (NVS) Enzymatic Assay for human Vascular Endothelial Growth Factor Receptor 2 (VEGFR2) (AID 2283230)
How it was run: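 Cell-free recombinant VEGFR2 kinase, fluorescent substrate with electrophoretic mobility-shift separation; read 1 h after dosing. Screened at 25 uM in duplicate, hits to concentration-response up to 50 uM; loss-of-signal versus DMSO.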

[10] = NVS_GPCR_bNPY_NonSelective: NovaScreen (NVS) G Protein-Coupled Receptor Assay for bovine Neuropeptide Y (NPY) Receptor, Non-selective Binding (AID 2283245)
How it was run: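 Displacement of radioligand from bovine hippocampal membrane receptors, read by filtration and scintillation counting after 1 hour. Concentration-response to a top of 50 uM followed a 25 uM duplicate primary screen. Loss of signal versus DMSO.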

[11] = molecular target: human Serotonin, 5-Hydroxytryptamine Receptor 5A (5HT5A), HTR5A (gene 3361) (UniProt P47898); assay: NVS_GPCR_h5HT5A: NovaScreen (NVS) G Protein-Coupled Receptor Assay for human Serotonin, 5-Hydroxytryptamine Receptor 5A (5HT5A) (AID 2283251)
How it was run: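 Membranes from HEK293 cells, radioligand binding read by filtration and scintillation after 1 h. Single-concentration duplicate testing at 25 uM, then concentration-response for actives; positive-direction fitting relative to DMSO.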

[12] = molecular target: human Serotonin, 5-Hydroxytryptamine Receptor 7 (5HT7), HTR7 (gene 3363) (UniProt P34969); assay: NVS_GPCR_h5HT7: NovaScreen (NVS) G Protein-Coupled Receptor Assay for human Serotonin, 5-Hydroxytryptamine Receptor 7 (5HT7) (AID 2283255);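 also: hits reduce specific radioligand binding relative to DMSO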
How it was run: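 Filter-bound radioactivity counted after 1 h, with loss of specific radioligand binding fitted against DMSO. Membrane protein came from CHO cells expressing human 5HT7. Chemicals were tested first at 25 uM in duplicate, then in concentration series if active.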

[13] = molecular target: sheep Cyclooxygenase-2 (Cox2), PTGS2 (gene 443460) (UniProt P79208); assay: NVS_ENZ_oCOX2: NovaScreen (NVS) Enzymatic Assay for sheep Cyclooxygenase-2 (Cox2) (AID 2283231)
How it was run: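 Ovine placental enzyme, cell-free; chemical added, 0.66 h, absorbance (colorimetric). Screen 25 uM in duplicate; ≥threshold hits titrated, top 50 uM. Inhibition = signal loss vs DMSO.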

[14] = molecular target: human Tropomyosin Receptor Kinase A (TRKA), NTRK1 (gene 4914) (UniProt P04629); assay: NVS_ENZ_hTrkA: NovaScreen (NVS) Enzymatic Assay for human Tropomyosin Receptor Kinase A (TRKA) (AID 2283224)
How it was run: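 Compounds were screened at 25 uM in duplicate, then concentration series to a 50 uM top for those meeting threshold (e.g. 30% inhibition). Enzyme was recombinant human TrkA, incubated 1 h. Product formation was quantified by fluorescence after mobility-shift separation.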

[15] = molecular target: human Vascular Endothelial Growth Factor Receptor 1 (VEGFR1), FLT1 (gene 2321) (UniProt P17948); assay: NVS_ENZ_hVEGFR1: NovaScreen (NVS) Enzymatic Assay for human Vascular Endothelial Growth Factor Receptor 1 (VEGFR1) (AID 2283226)
How it was run: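 Kinase activity of recombinant human VEGFR1 was read by fluorescence after electrophoretic separation of product from substrate, 1 h post-dosing; initial duplicate single-point testing at 25 uM, followed by concentration-series follow-up, with DMSO as baseline.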

[16] = molecular target: human Vascular Endothelial Growth Factor Receptor 3 (VEGFR3), FLT4 (gene 2324) (UniProt P35916); assay: NVS_ENZ_hVEGFR3: NovaScreen (NVS) Enzymatic Assay for human Vascular Endothelial Growth Factor Receptor 3 (VEGFR3) (AID 2283229)
How it was run: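 Chemicals first run in duplicate at 25 uM, with actives re-tested in concentration series to a top of 50 uM. Recombinant VEGFR3 activity measured after 1 h via fluorescence with mobility-shift product separation; inhibition fitted relative to DMSO.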

[17] = molecular target: guinea pig Leukotriene D4 Receptor (LTD4), CYSLTR1 (gene 100135514) (UniProt Q2NNR5); assay: NVS_GPCR_gLTD4: NovaScreen (NVS) G Protein-Coupled Receptor Assay for guinea pig Leukotriene D4 Receptor (LTD4) (AID 2283248)
How it was run: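 Guinea pig lung membrane preparation; bound radioligand measured by filter scintillation after 1 h, loss of signal versus DMSO marking displacement. Compounds tested at 25 uM in duplicate, hits retested to max 50 uM.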

[18] = molecular target: Adenosine receptor A1 (Bos taurus) (UniProt P28190); assay: NVS_GPCR_bAdoR_NonSelective: NovaScreen (NVS) G Protein-Coupled Receptor Assay for bovine Adenosine Receptor (AdoR), Non-selective Binding (AID 2283244)
How it was run: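 Cell-free binding with membranes from bovine striatum: radioligand displaced by test chemical, read after 1 h by filtration and scintillation. Single-point 25 uM duplicate primary, 50 uM top concentration in follow-up curves, DMSO baseline.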

[19] = molecular target: rat Constitutive Nitric Oxide Synthase (CNOS), Nos1 (gene 24598) (UniProt P29476); assay: NVS_ENZ_rCNOS: NovaScreen (NVS) Enzymatic Assay for rat Constitutive Nitric Oxide Synthase (CNOS) (AID 2283236)
How it was run: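 Single 25 uM duplicate screen, then concentration series to 50 uM for chemicals meeting threshold. Rat brain membrane-derived CNOS activity detected radiometrically by filtration and scintillation counting, 1 h after compound addition; DMSO as baseline.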

[20] = test system: guinea pig Leukotriene B4 Receptor (LTB4), gene 100379538; assay: NVS_GPCR_gLTB4: NovaScreen (NVS) G Protein-Coupled Receptor Assay for guinea pig Leukotriene B4 Receptor (LTB4) (AID 2283247)
How it was run: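 Membranes from guinea pig spleen incubated 2 h with radioligand and compound; bound counts measured by filtration and scintillation. Screened first at 25 uM in duplicate, then actives titrated to a 50 uM top concentration relative to DMSO.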

guinea pig Opioid, Kappa 1 Receptor (OpiateK), OPRK1 (gene 100135587), sequence (P41144 whole entry, looked up): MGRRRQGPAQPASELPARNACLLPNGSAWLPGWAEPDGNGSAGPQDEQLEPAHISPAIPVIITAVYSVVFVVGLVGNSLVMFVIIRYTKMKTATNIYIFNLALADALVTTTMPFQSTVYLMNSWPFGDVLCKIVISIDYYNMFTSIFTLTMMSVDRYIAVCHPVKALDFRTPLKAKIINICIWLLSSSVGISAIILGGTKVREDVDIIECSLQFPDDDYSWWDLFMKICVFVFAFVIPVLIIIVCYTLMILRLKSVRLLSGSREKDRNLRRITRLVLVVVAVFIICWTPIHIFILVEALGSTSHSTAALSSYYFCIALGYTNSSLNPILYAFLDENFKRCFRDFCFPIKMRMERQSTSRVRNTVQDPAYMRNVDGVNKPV
guinea pig Leukotriene D4 Receptor (LTD4), CYSLTR1 (gene 100135514), sequence (Q2NNR5 whole entry, looked up): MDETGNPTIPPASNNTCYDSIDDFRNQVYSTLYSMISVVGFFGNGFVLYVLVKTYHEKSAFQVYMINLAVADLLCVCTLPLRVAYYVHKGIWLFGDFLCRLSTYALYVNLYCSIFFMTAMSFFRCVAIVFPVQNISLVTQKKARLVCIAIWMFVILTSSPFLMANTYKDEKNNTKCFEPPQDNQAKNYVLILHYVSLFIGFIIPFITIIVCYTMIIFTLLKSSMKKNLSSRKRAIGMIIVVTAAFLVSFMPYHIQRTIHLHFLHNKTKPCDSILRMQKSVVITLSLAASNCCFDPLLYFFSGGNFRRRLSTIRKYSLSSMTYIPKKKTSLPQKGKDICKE
human Adenosine A1 Receptor (AdoRA1), ADORA1 (gene 134), sequence (P30542 whole entry, looked up): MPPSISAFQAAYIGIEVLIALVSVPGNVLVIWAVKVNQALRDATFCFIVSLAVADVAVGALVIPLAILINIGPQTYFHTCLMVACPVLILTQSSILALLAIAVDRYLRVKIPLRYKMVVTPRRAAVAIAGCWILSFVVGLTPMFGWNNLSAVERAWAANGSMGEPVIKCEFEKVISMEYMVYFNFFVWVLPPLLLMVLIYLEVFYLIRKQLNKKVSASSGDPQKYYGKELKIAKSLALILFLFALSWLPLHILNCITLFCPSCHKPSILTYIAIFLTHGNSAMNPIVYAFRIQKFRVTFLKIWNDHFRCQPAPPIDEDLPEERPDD
human Vascular Endothelial Growth Factor Receptor 2 (VEGFR2), KDR (gene 3791), sequence (P35968 whole entry, looked up): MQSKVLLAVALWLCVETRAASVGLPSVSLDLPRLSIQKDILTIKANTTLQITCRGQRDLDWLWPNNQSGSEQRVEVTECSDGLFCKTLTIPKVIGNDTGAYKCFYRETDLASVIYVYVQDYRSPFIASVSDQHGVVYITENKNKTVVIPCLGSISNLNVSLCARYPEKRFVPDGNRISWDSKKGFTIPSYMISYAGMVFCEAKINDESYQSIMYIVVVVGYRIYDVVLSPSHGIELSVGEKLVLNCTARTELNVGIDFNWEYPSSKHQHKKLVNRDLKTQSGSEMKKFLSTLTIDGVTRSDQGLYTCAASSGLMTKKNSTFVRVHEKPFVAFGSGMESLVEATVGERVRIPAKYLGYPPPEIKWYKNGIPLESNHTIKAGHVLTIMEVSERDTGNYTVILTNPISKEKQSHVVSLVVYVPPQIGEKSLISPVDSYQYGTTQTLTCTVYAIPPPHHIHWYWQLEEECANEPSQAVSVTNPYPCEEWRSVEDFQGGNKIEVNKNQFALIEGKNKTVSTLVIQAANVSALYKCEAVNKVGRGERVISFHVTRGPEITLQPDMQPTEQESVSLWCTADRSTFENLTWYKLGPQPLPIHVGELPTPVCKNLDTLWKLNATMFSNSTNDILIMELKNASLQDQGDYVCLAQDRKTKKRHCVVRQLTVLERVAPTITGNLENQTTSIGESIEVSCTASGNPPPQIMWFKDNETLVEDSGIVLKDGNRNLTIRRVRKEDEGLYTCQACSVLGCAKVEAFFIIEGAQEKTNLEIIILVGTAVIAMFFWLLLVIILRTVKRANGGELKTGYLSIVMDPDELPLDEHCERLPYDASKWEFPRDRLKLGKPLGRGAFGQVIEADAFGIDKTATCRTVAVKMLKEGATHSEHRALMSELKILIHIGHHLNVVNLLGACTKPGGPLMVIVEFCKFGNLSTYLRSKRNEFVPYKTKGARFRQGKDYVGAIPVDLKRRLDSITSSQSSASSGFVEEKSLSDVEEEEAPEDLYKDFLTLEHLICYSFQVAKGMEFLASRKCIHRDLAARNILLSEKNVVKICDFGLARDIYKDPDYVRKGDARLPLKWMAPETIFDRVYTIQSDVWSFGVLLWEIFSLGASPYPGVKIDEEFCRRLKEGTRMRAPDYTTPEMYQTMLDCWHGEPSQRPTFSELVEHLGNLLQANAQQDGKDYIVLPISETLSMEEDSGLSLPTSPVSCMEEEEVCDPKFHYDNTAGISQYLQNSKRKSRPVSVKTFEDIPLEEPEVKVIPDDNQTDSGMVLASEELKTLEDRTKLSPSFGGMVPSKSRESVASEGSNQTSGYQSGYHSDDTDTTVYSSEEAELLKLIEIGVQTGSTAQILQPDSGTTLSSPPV
Adenosine receptor A1 (Bos taurus), sequence (P28190 whole entry, looked up): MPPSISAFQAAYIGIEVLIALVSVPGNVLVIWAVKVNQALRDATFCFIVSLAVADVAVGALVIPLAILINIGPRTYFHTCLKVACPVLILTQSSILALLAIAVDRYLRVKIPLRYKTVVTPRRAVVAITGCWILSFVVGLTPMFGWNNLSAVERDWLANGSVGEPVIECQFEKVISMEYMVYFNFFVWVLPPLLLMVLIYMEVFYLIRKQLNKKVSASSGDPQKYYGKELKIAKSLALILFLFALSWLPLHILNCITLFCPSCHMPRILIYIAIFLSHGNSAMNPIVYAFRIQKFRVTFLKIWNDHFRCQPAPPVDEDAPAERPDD
human Serotonin, 5-Hydroxytryptamine Receptor 6 (5HT6), HTR6 (gene 3362), sequence (P50406 whole entry, looked up): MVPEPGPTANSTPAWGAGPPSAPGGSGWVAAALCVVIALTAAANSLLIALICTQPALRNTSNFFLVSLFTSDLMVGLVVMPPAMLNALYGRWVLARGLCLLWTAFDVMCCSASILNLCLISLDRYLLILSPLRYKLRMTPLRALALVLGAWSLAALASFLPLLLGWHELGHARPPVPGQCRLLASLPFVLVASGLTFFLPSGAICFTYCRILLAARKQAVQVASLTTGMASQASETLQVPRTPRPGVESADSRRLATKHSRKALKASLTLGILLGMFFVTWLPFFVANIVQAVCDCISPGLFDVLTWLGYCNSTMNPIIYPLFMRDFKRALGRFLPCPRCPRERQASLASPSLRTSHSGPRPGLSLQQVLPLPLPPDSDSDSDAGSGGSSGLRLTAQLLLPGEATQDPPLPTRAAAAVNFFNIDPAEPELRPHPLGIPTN
sheep Cyclooxygenase-1 (Cox1), PTGS1 (gene 443551), sequence (P05979 whole entry, looked up): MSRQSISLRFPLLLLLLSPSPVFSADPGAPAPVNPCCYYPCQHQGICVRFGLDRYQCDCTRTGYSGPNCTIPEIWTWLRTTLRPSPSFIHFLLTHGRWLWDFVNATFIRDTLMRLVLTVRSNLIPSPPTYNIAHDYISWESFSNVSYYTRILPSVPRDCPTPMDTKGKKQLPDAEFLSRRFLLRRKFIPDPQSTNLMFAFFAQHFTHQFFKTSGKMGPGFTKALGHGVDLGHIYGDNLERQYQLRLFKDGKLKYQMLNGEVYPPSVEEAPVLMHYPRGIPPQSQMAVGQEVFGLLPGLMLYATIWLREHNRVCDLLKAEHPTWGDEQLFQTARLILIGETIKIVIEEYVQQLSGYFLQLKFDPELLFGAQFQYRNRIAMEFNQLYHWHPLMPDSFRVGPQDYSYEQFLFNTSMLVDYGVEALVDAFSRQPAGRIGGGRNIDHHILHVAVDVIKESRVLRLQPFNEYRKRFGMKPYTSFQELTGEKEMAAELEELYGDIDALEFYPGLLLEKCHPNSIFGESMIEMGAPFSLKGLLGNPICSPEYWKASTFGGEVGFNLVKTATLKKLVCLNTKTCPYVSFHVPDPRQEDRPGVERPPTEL
human Serotonin, 5-Hydroxytryptamine Receptor 7 (5HT7), HTR7 (gene 3363), sequence (P34969 whole entry, looked up): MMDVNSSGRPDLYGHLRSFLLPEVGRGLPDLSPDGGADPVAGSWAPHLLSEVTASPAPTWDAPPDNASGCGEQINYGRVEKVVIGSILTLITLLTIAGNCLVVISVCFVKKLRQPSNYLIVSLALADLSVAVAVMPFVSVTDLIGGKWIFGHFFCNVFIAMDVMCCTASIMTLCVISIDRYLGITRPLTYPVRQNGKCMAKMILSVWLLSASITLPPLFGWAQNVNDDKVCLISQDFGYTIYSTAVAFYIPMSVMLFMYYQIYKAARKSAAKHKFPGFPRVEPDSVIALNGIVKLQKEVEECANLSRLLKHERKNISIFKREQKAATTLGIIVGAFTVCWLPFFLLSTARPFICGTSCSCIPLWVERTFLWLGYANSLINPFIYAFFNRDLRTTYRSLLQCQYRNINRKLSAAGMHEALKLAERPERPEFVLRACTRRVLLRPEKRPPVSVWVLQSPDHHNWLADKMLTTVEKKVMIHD
rabbit Imidazoline 2 Central (I2C), CKB (gene 100009085), sequence (P00567 whole entry, looked up): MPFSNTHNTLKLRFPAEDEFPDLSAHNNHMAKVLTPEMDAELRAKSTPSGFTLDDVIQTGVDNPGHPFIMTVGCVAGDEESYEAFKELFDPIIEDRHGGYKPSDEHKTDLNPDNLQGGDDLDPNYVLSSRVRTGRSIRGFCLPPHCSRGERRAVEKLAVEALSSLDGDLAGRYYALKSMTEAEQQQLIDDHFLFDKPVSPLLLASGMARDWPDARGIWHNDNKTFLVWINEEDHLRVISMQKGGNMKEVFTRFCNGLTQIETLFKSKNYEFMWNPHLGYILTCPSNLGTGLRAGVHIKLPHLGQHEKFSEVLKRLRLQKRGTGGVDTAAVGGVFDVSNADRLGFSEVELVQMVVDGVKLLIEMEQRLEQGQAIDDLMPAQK
human Serotonin, 5-Hydroxytryptamine Receptor 5A (5HT5A), HTR5A (gene 3361), sequence (P47898 whole entry, looked up): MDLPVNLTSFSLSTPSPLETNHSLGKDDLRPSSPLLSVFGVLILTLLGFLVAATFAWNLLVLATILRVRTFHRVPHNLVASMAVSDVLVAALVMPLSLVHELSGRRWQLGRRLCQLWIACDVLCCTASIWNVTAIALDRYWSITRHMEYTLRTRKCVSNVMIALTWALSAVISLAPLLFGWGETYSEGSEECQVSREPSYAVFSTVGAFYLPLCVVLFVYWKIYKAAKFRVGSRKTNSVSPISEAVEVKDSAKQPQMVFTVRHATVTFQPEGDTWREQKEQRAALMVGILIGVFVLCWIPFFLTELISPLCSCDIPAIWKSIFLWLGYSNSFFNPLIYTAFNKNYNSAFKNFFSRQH

CN(C)CCOC(c1ccccc1)c1ccccc1
AC50 [1]: 8.46 µM (active) | AC50 [2]: 5.83 µM (active) | AC50 [3]: 0.101 µM (active) | AC50 [4]: 0.574 µM (active) | AC50 [5]: 13 µM (active)

Cc1ccc(C(=O)c2ccccc2)cc1
AC50 [6]: 15.5 µM (active)

CN(Cc1cnc2nc(N)nc(N)c2n1)c1ccc(C(=O)N[C@@H](CCC(=O)O)C(=O)O)cc1
AC50 [6]: 1.98 µM (active) | outcome [7]: inactive | outcome [8]: inactive

CCCCc1oc2ccccc2c1C(=O)c1cc(I)c(OCCN(CC)CC)c(I)c1
outcome [1]: inactive | outcome [9]: inactive | outcome [10]: inactive | AC50 [11]: 13.7 µM (active) | AC50 [7]: 7.27 µM (active) | outcome [8]: inactive | AC50 [12]: 6.72 µM (active)

OCC(CO)(CBr)CBr
AC50 [13]: 16.7 µM (active)

O=C1OC2(c3ccccc31)c1cc(I)c(O)c(I)c1Oc1c2cc(I)c(O)c1I
outcome [5]: inactive | AC50 [8]: 6.25 µM (active)

Cc1[nH]nc2c1N=C(c1ccccc1Cl)c1cc([N+](=O)[O-])ccc1N2
AC50 [14]: 17.9 µM (active) | AC50 [15]: 0.0098 µM (active) | AC50 [16]: 0.00229 µM (active) | AC50 [9]: 0.00463 µM (active) | outcome [8]: inactive

CCCCC=O
outcome [13]: inactive

CCCCCCCCCCCCCCCC(=O)OC
outcome [17]: inactive

C=CC(C)(CCC=C(C)C)OC(C)=O (centres undefined)
AC50 [5]: 46.5 µM (active)

O=C(c1ccccc1)c1ccccc1
outcome [18]: inactive

CN(C)c1ccc(C(=C2C=CC(=[N+](C)C)C=C2)c2ccccc2)cc1
AC50 [5]: 15 µM (active) and 12.5 µM (active)

CC(C)(C)c1ccc(O)c(O)c1
outcome [17]: inactive

CCCCCCCCCCCCOS(=O)(=O)O
AC50 [14]: 26 µM (active) | AC50 [16]: 29.3 µM (active) | AC50 [9]: 16.9 µM (active) | outcome [19]: inactive | outcome [18]: inactive | AC50 [20]: 25 µM (active) | AC50 [17]: 8.99 µM (active) | AC50 [11]: 9.77 µM (active) | AC50 [12]: 25 µM (active)
